Laboratory results as given in ChEMBL document CHEMBL1157539, “Thousands of chemical starting points for antimalarial lead identification” (Nature, 2010).

Columns and labels:
Assay type in all cases: functional
Plasmodium falciparum [1] = assay: GSK_TCMDC: Inhibition of Plasmodium falciparum 3D7 in whole red blood cells, using parasite LDH activity as an index of growth. Test compounds present at 2uM
Plasmodium falciparum [2] = assay: GSK_TCMDC: Inhibition of Plasmodium falciparum Dd2 in whole red blood cells, using parasite LDH activity as an index of growth. Test compounds present at 2uM
HepG2 = assay: GSK_TCMDC: Percent inhibition of human HepG2 cell line. Test compounds present at 10uM.

| Compound | Inhibition (Plasmodium falciparum [1]) [%] | Inhibition (Plasmodium falciparum [2]) [%] | Inhibition (HepG2) [%] |
| --- | --- | --- | --- |
| O=C(/C=C/c1ccc(Cl)c(Cl)c1)NCCCCCN1CCC(NC(=O)NC2CCCCC2)CC1 | 96 | 44 | 22 |
| Nc1ccnc(N2CCC(CCOc3ccnc4cc(Cl)ccc34)CC2)c1.O=C(O)C(F)(F)F | 100 | 99 | 34 |
| N#Cc1cccc(NC(=O)Nc2ccc3c(c2)CN(Cc2c[nH]c4ncccc24)C3)c1 | 99 | 12 | 0 |
| Cc1ccc(NC(=O)c2ccc(Cl)cc2)cc1-c1ccc(C(=O)Nc2ccncc2)cc1 | 98 | 5 | 36 |
| CCOc1ccc(-c2nonc2NC(=O)c2ccco2)cc1OCC | 97 | 77 | 3 |
| Fc1ccc(CN2CCN(c3ncnc4cc(-c5ccccc5)sc34)CC2)cc1 | 82 | 82 | 7 |
| O=[N+]([O-])c1cc2c(cc1C=NNc1nc(=Nc3ccccc3)[nH]c(=Nc3ccccc3)[nH]1)OCO2 | 98 | 46 | 0 |
| Nc1nc(N)c2c(ccc3c2ccn3CCCC(F)(F)F)n1 | 97 | 34 | 66 |
| CCCOc1ccc(-c2nonc2NC(=O)c2ccccc2OC)cc1OCCC | 98 | 82 | 23 |
| COc1ccccc1CNC(=O)c1cc(Br)cc(N2CCN(c3ccncc3)CC2)c1.O=C(O)C(F)(F)F | 95 | 76 | 43 |
| CNC(=O)c1nc(-c2ccccc2)[nH]c1NC(C)=O | 100 | 0 | 0 |
| O=C(NCCN1CCCc2ccccc21)C1CCN(c2nc(-c3ccc(Cl)cc3)no2)CC1 | 86 | 62 | 11 |
| CN1CCN(c2cc3c(cc2Cl)CCN3C(=O)Nc2ccc(NC(=O)c3ccc(C(F)(F)F)cc3)cc2)CC1.Cl | 100 | 99 | 98 |
| COc1ccc(-c2nc(NC(=O)Cc3ccc4c(c3)OCCO4)sc2C)cc1 | 100 | 99 | 0 |
| Cc1c(Cn2ncc(N3CC(C)NC(C)C3)c(Cl)c2=O)cccc1NC(=O)Nc1ccc(-c2ccccc2)cc1.O=C(O)C(F)(F)F (stereo not drawn) | 97 | 35 | 97 |
| CN1CCCN(Cc2ccc(-c3ccc(NC(=O)c4ccc(C#N)cc4)cc3)cc2)CC1.O=C(O)C(F)(F)F | 91 | 28 | 30 |
| Cc1cc(Cl)ccc1N(Cc1ccccc1)c1ccnc(Cl)n1 | 97 | 98 | 16 |
| Fc1cccc(Nc2nc(NCc3ccc(Cl)c(Cl)c3)nc(Nc3cccc(F)c3)n2)c1 | 99 | 7 | 0 |
| OC(CNCc1ccccc1OCc1ccccc1)c1cccc(Br)c1 (stereo not drawn) | 100 | 97 | 0 |
| O=C(Nc1ccc(-c2nc3ccccc3[nH]2)cc1)C1CCN(Cc2ccccc2)CC1 | 100 | 82 | 12 |
| CN(C)CCNCc1nc(-c2ccc3c(Nc4ccc(Oc5ccccc5)cc4)ccnc3c2)cs1 | 100 | 100 | 8 |

| Compound | Inhibition (Plasmodium falciparum [1]) [%] | Inhibition (Plasmodium falciparum [2]) [%] | Inhibition (HepG2) [%] |
| --- | --- | --- | --- |
| COc1ccc2ccccc2c1C=NN=c1cc[nH]c2ccc(F)cc12 | 87 | 10 | 11 |
| Fc1ccc2[nH]c(-c3ccc(-c4ccc(CNCCc5cccnc5)cc4)s3)nc2c1.O=C(O)C(F)(F)F | 100 | 99 | 40 |
| COc1ccc(Cl)cc1N1CCN(CCCNC(=O)c2ccc(-c3nc4cnccc4[nH]3)c(Br)c2)CC1 | 86 | 15 | 5 |
| Cn1c(-c2ccccc2)cc2c3c(N)nc(N)nc3ccc21 | 100 | 30 | 27 |
| O=C(NNC(=O)c1ccc(CCN2CCC(c3nc(COCC(F)(F)F)c(-c4ccc(F)cc4)o3)CC2)cc1)Nc1ccc(Oc2ccccc2)cc1 | 100 | 89 | 38 |
| N#Cc1ccc(-c2ccc(C(=O)NCCCCN3CCC(c4ccncc4)CC3)cc2)cc1 | 94 | 16 | 34 |
| O=C(NCCCNc1ccnc2cc(Cl)ccc12)c1ccccc1F | 100 | 97 | 18 |
| COc1cc2nc(N3CCC(CNC(=O)c4ccc(-c5ccc(C(=O)N(C)C)cc5OCCO)cc4)CC3)nc(N)c2cc1OC | 100 | 8 | 0 |
| CC(=O)Nc1ccc(S(=O)(=O)NC2=NC(=N)N(OCc3ccc(Cl)c(Cl)c3)C(C)(C)N2)cc1 | 93 | 98 | 44 |
| c1ccc2cc3c(Nc4ccc(N5CCCCC5)cc4)ccnc3cc2c1 | 100 | 36 | 21 |
| Cc1cc(N[C@@H](Cc2ccccc2)C(=O)NCc2cccc(F)c2)nc(NCCc2ccccc2)n1.O=C(O)C(F)(F)F | 100 | 73 | 7 |
| CN(C)CCN(C)Cc1ccc(-c2ccc(NC(=O)c3cccc(C#N)c3)cc2)cc1.O=C(O)C(F)(F)F | 89 | 49 | 20 |
| CC(C)N(CCOc1ccc2c(c1)N(C(=O)Nc1cc(Br)cc(C(F)(F)F)c1)CC2)C(C)C.O=C(O)C(F)(F)F | 100 | 100 | 8 |
| CC1CN(c2cnn(Cc3ccc(NC(=O)Nc4cccc(C(F)(F)F)c4)cc3)c(=O)c2Cl)CC(C)N1.O=C(O)C(F)(F)F (stereo not drawn) | 86 | 31 | 0 |
| Cc1cc2nc(-c3cccc(C(=O)NC4CCN(Cc5ccccc5)CC4)c3)[nH]c2cc1C | 100 | 13 | 32 |
| FC(F)(F)c1ccc(-c2cncc(-c3ccc(C(F)(F)F)cc3)n2)cc1 | 98 | 97 | 9 |
| Cc1cccc(C(=O)Nc2ccnc(N3CCC(N(C)Cc4ccccc4)CC3)c2)c1.O=C(O)C(F)(F)F | 93 | 2 | 12 |
| O=C(Nc1ccc2c(c1)OCCO2)c1cc(-c2cccnc2)nc2ccc(Cl)cc12 | 95 | 27 | 2 |
| Clc1ccc(C=NN=c2cc[nH]c3ccccc23)cc1 | 100 | 97 | 5 |
| Cc1c(Cl)ccc2sc(N3CCN(C(=O)c4ccc([N+](=O)[O-])o4)CC3)nc12 | 96 | 93 | 0 |
| COc1ccc(C(=O)Nc2ccc(Cl)cc2C(=O)Nc2ccncc2)cc1 | 91 | 29 | 7 |

| Compound | Inhibition (Plasmodium falciparum [1]) [%] | Inhibition (Plasmodium falciparum [2]) [%] | Inhibition (HepG2) [%] |
| --- | --- | --- | --- |
| CN(CCCCNC(=O)/C=C/c1ccccc1)C1CC2(CCN(C(=O)OC(C)(C)C)CC2)c2ccccc21 (stereo not drawn) | 87 | 51 | 11 |
| COc1ccc2nc(NC(N)=NC(=O)Nc3ccccc3)nc(C)c2c1 | 90 | 15 | 3 |
| CCn1c(C)c(C)c2cc(C(=O)Nc3ccon3)ccc21 | 95 | 93 | 3 |
| CC1(C)CCC(C)(C)c2c1ccc(C1CCN(CCCCNC(=O)c3ccc(-c4ccc(C#N)cc4)cc3)CC1)c2O | 100 | 85 | 81 |
| Cc1[nH]c(C)c(-c2ccc(-c3cccc(Cl)c3)nc2)c(=O)c1Br | 96 | 96 | 10 |
| O=C(CSc1nc(-c2ccccc2Cl)ns1)Nc1cccc(F)c1 | 93 | 81 | 0 |
| CCN(CC)CCCNc1ncc2c(-c3ccc(NC(=O)Nc4cc(C(F)(F)F)ccc4F)c(F)c3)nn(C)c2n1.O=C(O)C(F)(F)F | 94 | 68 | 100 |
| C[C@@H]1CN(C(c2cccc(O)c2)c2cccc(C(=O)N(C)c3cccc(F)c3)c2)[C@@H](C)CN1C(c1cccc(O)c1)c1cccc(C(=O)N(C)c2cccc(F)c2)c1.Cl (stereo partly drawn) | 91 | 85 | 0 |
| O=C(N[C@H]1CCN(CCc2ccc(O[C@H]3CCNC3)c(F)c2)C1)c1ccc(Cl)c(Cl)c1.O=C(O)C(F)(F)F | 95 | 23 | 39 |
| NC(=O)c1cccc(C(=O)Nc2cccc(-c3csc(-c4nc5ccccc5[nH]4)c3)c2)c1 | 100 | 92 | 16 |
| CS(=O)(=O)CCNCc1cccc(-c2ccc3c(Nc4ccc(Oc5ccccc5)cc4)ccnc3c2)c1 | 100 | 96 | 18 |
| O=c1cc(NCCCNCc2cccc(Oc3ccccc3)c2)[nH]c2ccccc12 | 93 | 67 | 0 |
| COc1ccc(-n2nc(C(=O)NCc3ccccc3OC)c3ccccc3c2=O)cc1 | 100 | 94 | 2 |
| CCNC(C)(C)CN(Cc1ccc(-c2ccc(C(F)(F)F)cc2)cc1)C(=O)Cn1c(CCc2cccc(F)c2F)nc(=O)c2ccccc21.O=C(O)C(O)C(O)C(=O)O | 97 | 70 | 47 |
| CN1CCC[C@H]1COc1ccc(CN2CC[C@H](NC(=O)c3ccc(Cl)c(Cl)c3)C2)cc1Br.O=C(O)C(F)(F)F | 100 | 20 | 81 |
| CCOC(=O)c1ccc(NC(=O)Nc2ccc(-c3ccc(-c4nc5ccccc5[nH]4)cc3)cc2)cc1 | 100 | 100 | 49 |
| CCCNCc1ccc(-c2ccc(CN(CCOC)C(=O)c3nn(-c4ccccc4)nc3C)cc2)nc1.O=C(O)C(F)(F)F | 99 | 71 | 18 |
| O=C(NC1CCN(Cc2ccccc2O)C1)c1ccc(-c2ccccc2)cc1.O=C(O)C(F)(F)F (stereo not drawn) | 99 | 25 | 0 |
| CCCCCCCCOc1c(OCC)cc(Cc2cnc(N)nc2N)cc1OCC | 80 | 0 | 25 |
